Screening data (PubChem)
TDP1 cell noCPT = qHTS for Inhibitors of human tyrosyl-DNA phosphodiesterase 1 (TDP1): qHTS in cells in absence of CPT. DT40 Tdp1-/- hTDP1 cells, no CPT, ATP luminescence, 48 h. Potency, µM (titrated, usually from 46.2 µM), for inactives: at the top dose activity change, negative = growth inhibition, actives largely listed as inhibitors. 15% of 420,000 active. AID 686978, 2013; further: potency means the concentration at half of the fitted maximal effect; on the % scale 0 is the no-effect control and ±100 the full control effect; nearly all actives have a fitted effect of over 55% in size
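Seeded 400 DT40-hTDP1 cells/well (vehicle DMSO, no 20 nM CPT); pinned compounds; ≥48 hr at 37 °C; CellTiter-Glo luminescence as viability measure.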
D3 ag = activates the human D3 dopamine receptor | D3R DiscoveRx beta-arrestin cells, luminescence, 90 min | P35462 | max activation, % | 0.58% of 410,000 active; in the data active means max activation above about 30%; further: 0% is about no effect
Target sequence (P35462 whole entry, looked up): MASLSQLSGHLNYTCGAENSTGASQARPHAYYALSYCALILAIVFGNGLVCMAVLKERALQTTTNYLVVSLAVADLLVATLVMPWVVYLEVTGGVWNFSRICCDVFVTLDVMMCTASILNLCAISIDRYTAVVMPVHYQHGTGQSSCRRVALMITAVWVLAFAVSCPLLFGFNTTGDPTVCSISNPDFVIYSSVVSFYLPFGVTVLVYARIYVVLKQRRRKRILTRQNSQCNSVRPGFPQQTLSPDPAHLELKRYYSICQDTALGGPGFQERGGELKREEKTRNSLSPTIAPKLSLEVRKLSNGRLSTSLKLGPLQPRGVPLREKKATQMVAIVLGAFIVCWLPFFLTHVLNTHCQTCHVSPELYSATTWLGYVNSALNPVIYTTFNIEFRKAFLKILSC
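Agonist-mode cell screen: cells plated at 1500/well and incubated overnight at 37 °C, then exposed to library compounds for 90 min at 37 °C. Detection reagent was added for 30–60 min at room temperature, and luminescence was read.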
DRD3 antagonist = antagonists of human D3 dopamine receptor | P35462 | D3R cells, DiscoveRx beta-arrestin luminescence, antagonist mode; active compounds read low | max response, negative = inhibition, % | 2.5% of 360,000 active | AID 652054; in the data active means max response below about -50%; inconclusive means no clear call, values can overlap the other calls; further: on the % scale 0 is the no-effect control and ±100 the full control effect
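Cells plated overnight at 1500 cells/well, then exposed to library compounds with dopamine controls for 90 minutes at 37 degrees C. DiscoveRx reagent added for 30–60 minutes at room temperature; luminescence read, quantitative HTS format.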
DT40 TDP1 CPT = DT40-hTDP1 cell growth loss with CPT. chicken DT40 Tdp1-/-;hTDP1 cells + 20 nM CPT, ATP luminescence, 48 h. Potency, µM (doses to about 46.2 µM), for the others: at the highest dose activity change, negative = growth inhibition, actives largely listed as inhibitors. 12% of 420,000 active. AID 686979; further: potency means the concentration at half of the fitted maximal effect; on the % scale 0 is the no-effect control and ±100 the full control effect; nearly all actives have a fitted effect of over 55% in size
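Chicken DT40 Tdp1-/- cells stably complemented with human TDP1 were seeded at 400 cells/well in medium containing 20 nM camptothecin, exposed to pin-transferred compounds, and grown at 37 °C for at least 48 hr. Viability was read as ATP luminescence.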
IL1B secr inh = blocks inflammasome-driven IL-1 beta release; THP-1 LPS/ATP IL-1B secretion, AlphaLISA, 16 h; active compounds read low; activity change, % at 57.5 µM; 4.7% of 360,000 active; in the data active means activity change below about -50%; inconclusive means mostly about -30% to -49%; further: on the % scale 0 is the no-effect control and ±100 the full control effect
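THP-1 cells pretreated 1 hr with compounds (up to 57.5 uM final), then stimulated with LPS (250 ng/mL final) plus ATP (1.25 mM final); secreted IL-1B measured by AlphaLISA after 16 hr, decreased signal indicating inhibition.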
ClpP mod = qHTS Assay for Activators of ClpP; purified B. subtilis ClpP, FRET peptide cleavage, 20 min; Potency, µM (series often up to 57.5 µM), for the others: at the top dose activity change, negative = active; 1.9% of 340,000 active; active means well fitted falling curve with a large enough effect; inconclusive means small, poorly fitted or top-dose-only effect; inactive means no such curve, though single readings can be large or run the other way; further: potency means the concentration at half of the fitted maximal effect; the source files actives as falling curves though it sought activators and does not explain the sign; nearly all actives have a fitted effect of over 65% in size
Target sequence (P80244 whole entry, looked up): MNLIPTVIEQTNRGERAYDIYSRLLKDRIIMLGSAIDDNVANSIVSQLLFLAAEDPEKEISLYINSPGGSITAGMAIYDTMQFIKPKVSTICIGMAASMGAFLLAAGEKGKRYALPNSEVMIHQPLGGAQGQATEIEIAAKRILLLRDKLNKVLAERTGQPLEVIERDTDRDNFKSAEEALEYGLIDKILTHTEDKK
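ClpP 10 microg/mL final, pH 8 Tris/KCl buffer with BSA, glycerol, Tween-20; compound pinned in; FRET-FV substrate; RT 20 min; Ex320/Em430; ΔFRET vs ADEP 5.8 microM, DMSO, no enzyme.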
* = called active by the depositor; i = inactive; ? = inconclusive; nt = no result given; [ ] = another dose, or the depositor's remark. Shown are actives, neighbours in structure and some others; about 21% of the full set was active somewhere. Unless noted, the call rests on the fitted dose curve; in most records, active means well fitted inhibition curve with a large enough effect; inconclusive means small, poorly fitted or top-dose-only effect; inactive means flat fitted curve, though single readings scatter.

SMILES	TDP1 cell noCPT	D3 ag	DRD3 antagonist	DT40 TDP1 CPT	IL1B secr inh	ClpP mod
CCOc1ccc(C2C(C#N)=C(C)NC3=C2C(=O)c2ccccc23)cc1 (configuration not stated)	15µM*	1	1	21µM*	7	-11%
O=C(COc1ccc2ccc(=O)oc2c1)NC1CCCCC1	?	-2	-26	-2%	-14	10µM*
C/C(=N\NC(=O)Cn1nc(C)c([N+](=O)[O-])c1C)c1ccco1	-7%	-9	-11	3%	-6	nt
Cc1ccc2c(n1)sc1c(-c3ccccc3)c(C#N)c(N)nc12	-25%	2	9	-9%	7	35µM*
Cc1cc(-n2c(C)cc(C(=S)N3CCOCC3)c2C)ccc1Br	16µM*	1	-25	15µM*	?	-3%
Cc1ccc(Nc2nc(C)c(CCC(C)C)c(=O)[nH]2)cc1	18µM*	-1	29	?	-13	3%
CCCNC1=C(N(C(C)=O)c2cccc(F)c2)C(=O)c2ccccc2C1=O	2.1µM*	0	2	2.6µM*	-84*	1%
Cc1ccc(S(=O)(=O)c2nc(S(C)(=O)=O)sc2N2CCC3(CC2)OCCO3)cc1	?	8	3	-26%	?	0%
O=C1CCSC2(C(=O)N(Cc3ccccc3)c3ccccc32)N1c1ccccc1 (configuration not stated)	15µM*	-5	nt	9.2µM*	nt	-2%
CCOC(=O)Cn1c(=O)oc2cc(S(=O)(=O)Nc3cccc(C)c3)ccc21	-27%	-4	-59*	-24%	3	-1%
Cn1nccc1C(=O)N(CCN1CCCCC1)CC1CCCN(C2CCCC2)C1 (configuration not stated)	-5%	-3	1	2%	i	3%
CCOc1cc(C(=O)OCc2cc(=O)n3nc(CC)sc3n2)cc(OCC)c1OCC	?	6	nt	18µM*	nt	-3%
c1ccc(-c2cn(-c3ccccc3)c3[n+]2CCCS3)cc1	3.7µM*	24	11	3.3µM*	-1	1%
CCc1cc2ccccc2nc1Cl	15%	0	7	0%	-7	0%
CC1CCCN(C(=O)COC(=O)c2ccc(=O)n(Cc3ccccc3)n2)C1 (configuration not stated)	7%	1	0	4%	2	-7%
COc1cc(Cl)c(NC(=O)c2cc(S(=O)(=O)N3CCCCC3)c[nH]2)c(OC)c1	-18%	-21	nt	-13%	nt	53%
CN(CC(=O)NC1CCCc2ccccc21)C1CCCCC1 (configuration not stated)	?	-12	-51*	?	6	nt
CCOC(=O)c1cccc(N)c1	-10%	-10	nt	-18%	nt	nt
CCN(c1ccccc1)S(=O)(=O)c1cccc(C(=O)N(C)CCOc2ccccc2)c1	21µM*	2	-15	15µM*	-17	-2%
Cc1cc(Cl)ccc1NC(=O)CCS(=O)(=O)c1ccc2c(c1)CC(C)N2C(=O)C1CC1 (configuration not stated)	?	0	nt	12µM*	nt	1%
COc1ccc(CCNC(=O)CNC(=O)c2nn(-c3ccc(OC)c(OC)c3)c(=O)c3ccccc23)cc1OC	9.2µM*	22	74	-28%	-6	nt
COc1ccc(C2/C=C\CN(C(=O)C3CCCC3)CC(=O)N2Cc2ccc(F)cc2)cc1 (configuration not stated)	?	-22	-15	21µM*	20	-4%
COc1ccc(NC(=O)C[C@H]2C(=O)N(c3ccc(Br)cc3)C[C@@H]2C)cc1	?	5	-17	?	-3	-2%
O=C(N/N=C/c1ccc(-c2ccc(S(=O)(=O)Nc3ncccn3)cc2)o1)c1cc2ccccc2cc1O	-11%	-5	?	-25%	14	?
COc1ccc(Cl)cc1NC(=O)CN(C)C(=O)c1cn(-c2ccccc2)nc1-c1cccnc1	?	-5	-12	18µM*	-91*	?
SMILES	TDP1 cell noCPT	D3 ag	DRD3 antagonist	DT40 TDP1 CPT	IL1B secr inh	ClpP mod
CCN1CCN(Cc2c(O)ccc3c2O/C(=C\C=C\c2ccccc2OC)C3=O)CC1	18µM*	-10	?	?	-23	-1%
COc1cccc(Nc2ncc3nc(-c4cccs4)c(=O)n(-c4ccccc4)c3n2)c1	?	nt	nt	-12%	nt	nt
CCOC(=O)c1cc2c(=O)n3ccccc3nc2n(C)c1=NC(=O)c1cc2ccccc2o1	-14%	-3	nt	-24%	nt	5%
C[C@@H]1CCC(=O)N(C[C@@H](C)CSc2ccc(Br)cc2)CC1	18µM*	0	6	?	-19	0%
COc1ccc(C(CNC(=O)c2ccc(C)c(S(=O)(=O)N3CCOCC3)c2)N2CCCC2)cc1 (configuration not stated)	-4%	-19	-71*	-15%	-7	1%
COc1ccccc1CN1CC(C(=O)NCCn2ccc(C)n2)CCC1=O (configuration not stated)	36%	5	12	1%	7	1%
O=C(O)c1ccc(C=NN=C2c3ccccc3-c3ccccc32)cc1	-22%	4	12	?	16	1%
Cc1cccc(NC(=S)NNc2ncc(C(F)(F)F)cc2Cl)c1	?	-15	-64*	?	-14	-2%
COc1ccc(C2(CNC(=O)c3cc(OC)c(OC)c(OC)c3)CCCC2)cc1OC	?	12	0	?	-2	nt
COc1ccc(NCc2cc3cc4c(cc3n(CC(=O)Nc3ccccc3)c2=O)OCO4)cc1	4.1µM*	-24	nt	5.2µM*	nt	5%
c1ccc(CN2CCN(Cc3nnc(-c4ccccc4)o3)CC2)cc1	0%	-2	3	5%	20	nt
Cc1ccc2oc(C(=O)NCC3CCOCC3)c(C)c2c1	-2%	-1	1	-16%	-15	2%
Cc1ccc(NC(=O)CN2C(=O)COc3ccc(S(=O)(=O)Nc4ccccc4)cc32)c(C)c1	?	-18	nt	?	nt	1%
COCC1CCN(C(=O)c2cc(COc3cc(C)c(Cl)c(C)c3)on2)C1 (configuration not stated)	3%	-7	-10	?	12	1%
CCOC(=O)c1[nH]c2ccccc2c1NC(=O)CCN1CC(C)OC(C)C1 (configuration not stated)	3%	1	8	-6%	2	-22%
